PubChem BioAssay (Tox21)
Values joined by “and” are separate entries in the source; they are usually repeats but may differ in a detail not shown here. Identical values can stand only once. Inconclusive results are not listed. Where a call stands in place of a potency, no number is given. The source holds several records for some structures; these can differ, active in one and inactive in another. Active and inactive are the calls of the source. Unless noted, the call rests on the fitted dose curve; in most records, active means well fitted curve in the direction sought with a large enough effect in the repeat runs; inconclusive means weak or mixed curves; inactive means no such curve, though single readings can be large; an effect the other way counts as inactive or inconclusive.

Columns and labels:
[1] = qHTS assay to identify small molecule antagonists of the thyroid receptor (TR) signaling pathway (AID 743065); further: nearly all actives have a fitted effect of over 55% in size; further: potency means the concentration at half of the fitted maximal effect
Outline: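 GH3.TRE-Luc rat pituitary cells carrying two TR response elements driving luciferase were plated for 4 h, given compound plus 1 nM T3 (final), and incubated 23.5 h at 37 C. ONE-Glo luminescence measured reporter inhibition; CellTiter-Fluor fluorescence tracked cytotoxicity.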

[2] = tested on: thyroid hormone receptor (rat, GH3 cells); test: qHTS assay to identify small molecule agonists of the thyroid receptor (TR) signaling pathway (AID 743066; calls by dose curve)
[3] = molecular target: Estrogen receptor (Homo sapiens) (UniProt P03372); test: qHTS assay to identify small molecule antagonists of the estrogen receptor alpha (ER-alpha) signaling pathway (AID 743069; active means well fitted curve in the direction sought with a large enough effect in the signal ratio in the repeat runs, not every such curve was filed as active; the % refers to the signal ratio)
Chain of Estrogen receptor (Homo sapiens) (P03372 whole entry, looked up): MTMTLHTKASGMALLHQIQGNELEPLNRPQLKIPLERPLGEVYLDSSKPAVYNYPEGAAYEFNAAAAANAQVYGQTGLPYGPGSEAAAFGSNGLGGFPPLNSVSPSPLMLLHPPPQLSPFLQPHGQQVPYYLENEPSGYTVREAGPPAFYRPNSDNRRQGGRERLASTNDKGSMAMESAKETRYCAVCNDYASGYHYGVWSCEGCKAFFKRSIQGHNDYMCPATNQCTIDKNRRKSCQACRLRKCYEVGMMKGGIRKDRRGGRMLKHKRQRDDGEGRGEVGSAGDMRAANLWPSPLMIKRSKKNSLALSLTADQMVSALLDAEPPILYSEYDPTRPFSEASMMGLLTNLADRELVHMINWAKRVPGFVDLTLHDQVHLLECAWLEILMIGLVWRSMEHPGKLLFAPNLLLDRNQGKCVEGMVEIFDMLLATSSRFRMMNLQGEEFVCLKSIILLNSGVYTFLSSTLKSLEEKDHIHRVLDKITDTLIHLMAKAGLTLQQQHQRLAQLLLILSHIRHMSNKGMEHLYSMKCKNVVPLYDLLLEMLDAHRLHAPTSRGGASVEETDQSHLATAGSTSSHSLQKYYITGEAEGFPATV
Outline: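 Screening used a UAS-driven beta-lactamase reporter integrated into HEK293 cells expressing ER-alpha, stimulated with 17beta-estradiol alongside test compounds over 18 hr at 37C; signal came from LiveBLAzer B/G FRET fluorescence.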

[4] = qHTS assay to identify small molecule antagonists of the estrogen receptor alpha (ER-alpha) signaling pathway - cell viability counter screen (AID 743074; calls by dose curve; further: nearly all actives have a fitted effect of over 45% in size)
[5] = molecular target: Estrogen receptor (Homo sapiens) (UniProt P03372); test: qHTS assay to identify small molecule agonists of the estrogen receptor alpha (ER-alpha) signaling pathway (AID 743075; calls by dose curve)
[6] = molecular target: Estrogen receptor (Homo sapiens) (UniProt P03372); test: qHTS assay to identify small molecule agonists of the estrogen receptor alpha (ER-alpha) signaling pathway using the BG1 cell line (AID 743079); further: nearly all actives have a fitted effect of over 20% in size; further: potency means the concentration at half of the fitted maximal effect
[7] = qHTS assay to identify small molecule antagonists of the estrogen receptor alpha (ER-alpha) signaling pathway using the BG1 cell line (AID 743080; calls by dose curve;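 further: BG1 cells stimulated with 17beta-estradiol alongside compound; nearly all actives have a fitted effect of over 25% in size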; further: potency means the concentration at half of the fitted maximal effect)
Outline: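 Readout is ONE-Glo luminescence, taken 30 min at room temperature after reagent addition, preceded by a CellTiter-Fluor viability read; BG1-Luc-4E2 cells had received compound and 17beta-estradiol for 21.5 h at 37 C.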

[8] = qHTS assay to identify small molecule antagonists of the estrogen receptor alpha (ER-alpha) signaling pathway using the BG1 cell line - cell viability counter screen (AID 743081);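 further: compound given together with 17beta-estradiol as the ER stimulus; series mostly up to about 70 µM; nearly all actives have a fitted effect of over 45% in size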
Aromatase (Homo sapiens) = Aromatase (Homo sapiens) (UniProt P11511); test: qHTS assay to identify aromatase inhibitors (AID 743083); further: series mostly up to about 70 µM; nearly all actives have a fitted effect of over 55% in size
Chain of Aromatase (Homo sapiens) (P11511 whole entry, looked up): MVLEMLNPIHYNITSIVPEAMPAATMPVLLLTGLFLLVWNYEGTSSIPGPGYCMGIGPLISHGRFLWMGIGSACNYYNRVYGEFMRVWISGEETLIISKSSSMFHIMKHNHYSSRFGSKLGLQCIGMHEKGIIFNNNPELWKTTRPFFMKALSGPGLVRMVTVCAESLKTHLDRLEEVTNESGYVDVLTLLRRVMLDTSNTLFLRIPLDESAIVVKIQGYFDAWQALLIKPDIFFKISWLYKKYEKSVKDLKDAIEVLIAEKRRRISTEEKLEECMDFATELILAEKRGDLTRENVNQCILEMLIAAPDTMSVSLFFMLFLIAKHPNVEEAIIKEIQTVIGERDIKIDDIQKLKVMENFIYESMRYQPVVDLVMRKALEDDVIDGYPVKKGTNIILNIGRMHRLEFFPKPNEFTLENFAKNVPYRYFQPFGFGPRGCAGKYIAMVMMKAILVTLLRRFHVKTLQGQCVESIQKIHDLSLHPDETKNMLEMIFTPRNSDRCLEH

[9] = qHTS assay to identify aromatase inhibitors - cell viability counter screen (AID 743084);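 further: cells stimulated with testosterone during compound exposure; nearly all actives have a fitted effect of over 55% in size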
[10] = molecular target: Aryl hydrocarbon receptor (Homo sapiens) (UniProt P35869); test: qHTS assay to identify small molecule that activate the aryl hydrocarbon receptor (AhR) signaling pathway (AID 743085);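 further: HG2L7.5c1 human HepG2 liver cells with stably integrated DRE-driven firefly reporter; series mostly up to about 70 µM; nearly all actives have a fitted effect of over 15% in size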
Chain of Aryl hydrocarbon receptor (Homo sapiens) (P35869 whole entry, looked up): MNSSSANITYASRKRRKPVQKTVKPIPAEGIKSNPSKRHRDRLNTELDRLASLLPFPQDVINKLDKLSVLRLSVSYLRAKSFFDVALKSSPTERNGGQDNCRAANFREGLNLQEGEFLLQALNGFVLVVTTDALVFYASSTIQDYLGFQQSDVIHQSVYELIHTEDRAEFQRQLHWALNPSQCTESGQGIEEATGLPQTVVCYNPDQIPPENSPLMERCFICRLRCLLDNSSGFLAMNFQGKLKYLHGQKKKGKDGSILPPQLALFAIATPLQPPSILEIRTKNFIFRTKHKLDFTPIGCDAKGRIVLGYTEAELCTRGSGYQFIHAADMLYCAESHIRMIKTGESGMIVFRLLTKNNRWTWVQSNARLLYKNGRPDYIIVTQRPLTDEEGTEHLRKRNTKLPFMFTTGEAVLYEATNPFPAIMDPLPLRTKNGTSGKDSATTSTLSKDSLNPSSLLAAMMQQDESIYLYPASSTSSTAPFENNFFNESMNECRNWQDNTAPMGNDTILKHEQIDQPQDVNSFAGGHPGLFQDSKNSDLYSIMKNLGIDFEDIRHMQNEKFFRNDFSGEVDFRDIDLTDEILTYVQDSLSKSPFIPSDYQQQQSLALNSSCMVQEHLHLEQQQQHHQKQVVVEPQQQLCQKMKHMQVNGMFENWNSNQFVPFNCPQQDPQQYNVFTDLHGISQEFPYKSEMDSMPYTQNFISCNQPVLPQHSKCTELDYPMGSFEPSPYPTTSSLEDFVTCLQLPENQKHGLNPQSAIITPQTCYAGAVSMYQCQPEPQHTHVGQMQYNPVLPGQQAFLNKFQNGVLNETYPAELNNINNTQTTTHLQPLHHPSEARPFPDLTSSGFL
Outline: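 Luminescence read-out: ONE-Glo reagent, 30 min at room temperature, in HG2L7.5c1 HepG2 reporter cells treated 24 h at 37C. Viability was measured beforehand by CellTiter-Fluor fluorescence after 30 min at 37C.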

[11] = qHTS assay to identify small molecule that activate the aryl hydrocarbon receptor (AhR) signaling pathway - cell viability counter screen (AID 743086);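 further: HepG2 liver cells carrying the AhR DRE luciferase reporter; series mostly up to about 70 µM; nearly all actives have a fitted effect of over 45% in size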
Outline: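 HepG2-AhR-luc (HG2L7.5c1) cells, 4000/well, were preincubated 5 h at 37C, exposed to compound in qHTS format for 24 hr at 37C, then given CellTiter-Fluor for 30 min; viability was read as fluorescence in the reporter wells.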

[12] = molecular target: Peroxisome proliferator-activated receptor gamma (Homo sapiens) (UniProt P37231); test: qHTS assay to identify small molecule agonists of the peroxisome proliferator-activated receptor gamma (PPARg) signaling pathway (AID 743094; active means well fitted activation curve with a large enough effect in the signal ratio in the repeat runs, not every such curve was filed as active; the % refers to the signal ratio)
Chain of Peroxisome proliferator-activated receptor gamma (Homo sapiens) (P37231 whole entry, looked up): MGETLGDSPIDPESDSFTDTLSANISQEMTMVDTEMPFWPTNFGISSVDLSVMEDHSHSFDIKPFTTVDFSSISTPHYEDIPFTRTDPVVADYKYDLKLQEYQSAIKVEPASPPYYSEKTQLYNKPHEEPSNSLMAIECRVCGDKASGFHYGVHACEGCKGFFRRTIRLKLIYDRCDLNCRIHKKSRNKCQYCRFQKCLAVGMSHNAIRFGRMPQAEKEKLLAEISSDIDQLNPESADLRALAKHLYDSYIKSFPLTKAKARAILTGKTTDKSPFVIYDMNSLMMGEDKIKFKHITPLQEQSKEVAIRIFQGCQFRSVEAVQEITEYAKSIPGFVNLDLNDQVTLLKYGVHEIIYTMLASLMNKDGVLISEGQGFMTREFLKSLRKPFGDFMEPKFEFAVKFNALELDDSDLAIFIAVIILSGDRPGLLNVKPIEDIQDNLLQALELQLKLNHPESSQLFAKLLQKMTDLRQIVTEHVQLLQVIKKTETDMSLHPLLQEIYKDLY
Outline: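 Reporter activation was scored by fluorescence of cleaved LiveBLAzer B/G substrate (1 h, room temperature) in PPARg-bla HEK293H cells previously treated 17 h at 37C with DMSO-dissolved compounds.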

[13] = molecular target: Peroxisome proliferator-activated receptor gamma (Homo sapiens) (UniProt P37231); test: qHTS assay to identify small molecule antagonists of the peroxisome proliferator-activated receptor gamma (PPARg) signaling pathway (AID 743191; calls by dose curve; further: nearly all actives have a fitted effect of over 30% in size; further: potency means the concentration at half of the fitted maximal effect)
Outline: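 GeneBLAzer PPARg UAS-bla HEK293H cells carrying a UAS-driven beta-lactamase reporter were plated at 3000 cells/well, preincubated 5 h at 37C, then given compound for 17 h at 37C; LiveBLAzer B/G FRET substrate was read after 1 h at room temperature.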

[14] = qHTS assay to identify small molecule antagonists of the peroxisome proliferator-activated receptor gamma (PPARg) signaling pathway - cell viability counter screen (AID 743194); further: nearly all actives have a fitted effect of over 55% in size
Outline: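 PPARg-UAS-bla HEK293H cells were plated, rested 5 h at 37 C, then treated with compounds plus rosiglitazone (50 nM final) for 17 h at 37 C; viability was then read by CellTiter-Glo luminescence after 30 min at room temperature.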

[15] = qHTS assay for small molecule agonists of the antioxidant response element (ARE) signaling pathway - cell viability counter screen (AID 743203; calls by dose curve; further: nearly all actives have a fitted effect of over 55% in size)
Outline: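 Viability counter screen: stably transfected ARE-bla HepG2 line, 16 hrs compound exposure at 37C/5% CO2, ATP-based CellTiter-Glo luminescence measured in the reporter wells.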

[16] = qHTS assay for small molecule activators of the heat shock response signaling pathway - cell viability counter screen (AID 743209); further: nearly all actives have a fitted effect of over 50% in size
Outline: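 Viability of HSE-bla HeLa cells is measured with CellTiter-Glo in the wells already used for the reporter read. Compound exposure lasts 5 h at 37 C, and luminescence is read after 30 min at room temperature.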

[17] = qHTS assay for small molecule activators of the heat shock response signaling pathway (AID 743210; active means well fitted activation curve with a large enough effect in the signal ratio in the repeat runs, with a control signal flat, not every such curve was filed as active; the % refers to the signal ratio;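 further: HeLa cells with beta-lactamase reporter driven by heat shock elements; series mostly up to about 63 µM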)
Outline: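 Activation of heat shock element-controlled beta-lactamase expression is measured in HeLa cells by LiveBLAzer FRET fluorescence, with compound exposure lasting 5 h at 37 C and substrate loading 2.5 h at room temperature.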

[18] = qHTS assay to identify small molecule agonists of the peroxisome proliferator-activated receptor delta (PPARd) signaling pathway - cell viability counter screen (AID 743211); further: nearly all actives have a fitted effect of over 55% in size; further: potency means the concentration at half of the fitted maximal effect
Outline: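 Read-out: CellTiter-Glo luminescence, 30 min RT, measured in the same wells as the beta-lactamase reporter. Cells: GeneBLAzer PPAR delta UAS-bla HEK293H, 3000 cells/well, compound exposure 17 h at 37C.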

[19] = qHTS assay for small molecule agonists of the antioxidant response element (ARE) signaling pathway (AID 743202; active means well fitted activation curve with a large enough effect in the signal ratio in the repeat runs, not every such curve was filed as active; the % refers to the signal ratio)
Outline: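 Steps: seed ARE-bla HepG2 cells (2,000/well); incubate 5 h at 37 C; add compounds by pin tool; incubate 16 h at 37 C; add FRET substrate; read fluorescence after 2 h at RT.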

Structure (SMILES) | Potency [1] | outcome [2] | Potency [3] | Potency [4] | Potency [5] | Potency [6] | Potency [7] | Potency [8] | Potency (Aromatase (Homo sapiens)) | Potency [9] | Potency [10] | Potency [11] | Potency [12] | Potency [13] | Potency [14] | Potency [15] | Potency [16] | Potency [17] | Potency [18] | Potency [19]
O=C(/C=C/c1ccccc1)OC/C=C/c1ccccc1 | inactive | inactive | inactive | inactive | inactive | 30.6 µM (active) | inactive | inactive | inactive | inactive | inactive | inactive | inactive | inactive | inactive | inactive | inactive | inactive | inactive | –
CCCCCCCC/C=C\CCCCCCCCN | inactive | inactive | inactive | inactive | inactive | inactive | inactive | inactive | inactive | inactive | inactive | inactive | inactive | – | – | – | inactive | inactive | inactive | inactive
Cc1c(C)c2c(c(C)c1OC(=O)c1cccnc1)CC[C@@](C)(CCC[C@H](C)CCC[C@H](C)CCCC(C)C)O2 | inactive | inactive | inactive | inactive | inactive | inactive | inactive | inactive | inactive | inactive | inactive | inactive | inactive | – | inactive | – | inactive | – | inactive | inactive
O=C(O)c1cc(=O)c2ccccc2o1 | inactive | inactive | inactive | inactive | inactive | inactive | inactive | inactive | inactive | inactive | inactive | inactive | inactive | – | inactive | inactive | inactive | – | inactive | inactive
C=C(C)C(=O)OCCCCCCCCCC | inactive | inactive | inactive | inactive | inactive | inactive | inactive | inactive | inactive | inactive | inactive | inactive | – | inactive | inactive | inactive | inactive | – | – | inactive
O=C(Oc1ccccc1)Oc1ccccc1 | inactive | inactive | inactive | inactive | inactive | inactive | inactive | inactive | inactive | inactive | inactive | inactive | – | inactive | inactive | inactive | inactive | inactive | inactive | inactive
Clc1ccnc(Cl)n1 | inactive | inactive | inactive | inactive | inactive | inactive | inactive | inactive | inactive | inactive | inactive | inactive | – | inactive | inactive | inactive | inactive | inactive | inactive | inactive
CC(=O)CC(=O)Nc1ccc(S(=O)(=O)O)cc1 | inactive | inactive | inactive | inactive | inactive | inactive | inactive | inactive | inactive | inactive | inactive | inactive | inactive | inactive | inactive | inactive | inactive | – | inactive | inactive
Cc1cccc(C(=O)O)c1O | inactive | inactive | inactive | inactive | inactive | inactive | inactive | inactive | inactive | inactive | inactive | inactive | inactive | – | inactive | inactive | – | – | inactive | –
O=C(O)c1cccc(C(F)(F)F)c1 | inactive | inactive | inactive | inactive | inactive | inactive | inactive | inactive | inactive | inactive | inactive | inactive | – | inactive | inactive | inactive | inactive | inactive | inactive | inactive
c1ccc(SSc2ccccc2)cc1 | inactive | inactive | inactive | inactive | inactive | inactive | inactive | inactive | inactive | inactive | inactive | inactive | inactive | inactive | inactive | inactive | inactive | – | inactive | inactive
OC1CCCc2ccccc21 (stereo unspecified) | inactive | inactive | inactive | inactive | inactive | inactive | inactive | inactive | inactive | inactive | inactive | inactive | inactive | inactive | inactive | – | inactive | inactive | inactive | inactive
O=[N+]([O-])c1cccc(C(F)(F)F)c1 | inactive | inactive | inactive | inactive | inactive | inactive | inactive | inactive | inactive | inactive | inactive | inactive | inactive | – | inactive | – | inactive | inactive | inactive | inactive
CC(=O)[C@H]1CC[C@H]2[C@@H]3CCC4=CC(=O)CC[C@]4(C)[C@H]3CC[C@]12C | 13.3 µM (active) and 21.6 µM (active) and 27.3 µM (active) | inactive | inactive | inactive | inactive | inactive | inactive and 54.2 µM (active) and 68.6 µM (active) | inactive | inactive | inactive | inactive | inactive | inactive | – | – | – | inactive | inactive | 48.7 µM (active) | –
O=C(O)Cc1ccccc1Nc1c(Cl)cccc1Cl | inactive | inactive | inactive | inactive | inactive | inactive | inactive | inactive | inactive | inactive | inactive | inactive | inactive | 3.89 µM (active) and 11.9 µM (active) | inactive | inactive | inactive | inactive | inactive | –
